CHX counter: affects cycloheximide protein synthesis inhibition readout, counter-screen | cell reporter, cycloheximide protein synthesis inhibition counterscreen | max response, % | actives 12% (n = 300,000) | AID 2314; in the data active means max response mostly above about 13%, no sharp cut-off; inactive means mostly below about 14%; further: read at 38.3 µM for the half of the compounds with a filed dose; 0% is about no effect
HCMV inh: blocks human cytomegalovirus replication. activity change, negative = inhibition, % at 57.5 µM. HFF cells, HCMV-luciferase reporter, 72 h; active compounds read low. actives 4.5% (n = 410,000); in the data active means activity change below about -60%; inconclusive means no clear call, values can overlap the other calls; inactive means above about -39%; further: on the % scale 0 is the no-effect control and ±100 the full control effect
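Steps: HFFs plated, 16 h 37C; compounds added; HCMV-luciferase added to MOI 1 PFU/cell; 72 h 37C; OneGlo reagent, 5 min room temperature; luminescence read, normalized to controls.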
Pf growth 96h: P. falciparum growth inhibition at 96 hour, primary screen for plastid delayed-death inhibitors. P. falciparum luciferase reporter growth, 96 h. Potency, µM (series often up to 28.7 µM), inactives show at the top dose activity change, negative = inhibition, hits mostly inhibitors. actives 6.9% (n = 320,000). AID 504834; further: potency means the concentration at half of the fitted maximal effect; on the % scale 0 is the no-effect control and ±100 the full control effect
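Two-generation exposure (96 h) targets delayed-death phenotype. Reporter parasites carrying integrated firefly luciferase, in red cells at 2% hematocrit and 0.05% parasitemia final, kept at 37 C, 5% CO2; luminescence loss indicates inhibition.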
Shiga toxin inh: blocks Shiga toxin action in Vero cells; Vero cells, Shiga toxin protein synthesis inhibition reporter; inhibition, % at 38.7 µM; actives 9.2% (n = 290,000); in the data active means inhibition mostly above about 28%, no sharp cut-off; inactive means mostly below about 43%; further: 0% is about no effect
HCV inh: HCV inhibition; AID 651820; Huh7.5.1 HCVcc-Cre infection, luciferase reporter, 44 h; Potency, µM (highest dose often 41.8 µM), without a hit: at the top dose activity change, negative = inhibition, usual class: inhibitors; actives 3.4% (n = 340,000); further: potency means the concentration at half of the fitted maximal effect; on the % scale 0 is the no-effect control and ±100 the full control effect
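Reporter virus HCVcc-Cre (~0.5 moi) infects cells exposed to compound; seeding density 1,000 cells/well with 4 h settling beforehand. Luminescence, 15 sec read, taken 44 h post-infection following a 15 min RT substrate incubation.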
Pf growth 48h: P. falciparum growth inhibition at 48 hours (one generation); P. falciparum luciferase growth in erythrocytes, 48 h; Potency, µM (series often up to 28.7 µM), for inactives: at the top dose activity change, negative = inhibition, actives largely listed as inhibitors; actives 5.9% (n = 310,000); AID 504832; further: potency means the concentration at half of the fitted maximal effect; on the % scale 0 is the no-effect control and ±100 the full control effect
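Luminescence readout; reporter = integrated firefly luciferase in P. falciparum. RBC culture at 2% hematocrit, 0.1% parasitemia final, 37 C/5% CO2; decreased signal taken as growth inhibition.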
* = called active by the depositor; ? = inconclusive; . = no result shown; [ ] = another dose, or the depositor's remark. Most compounds without a hit are left out; they make up all but 21% or so of the library. Unless noted, the call rests on the fitted dose curve; in most records, active means well fitted inhibition curve with a large enough effect; inconclusive means small, poorly fitted or top-dose-only effect, or another doubt; inactive means no such curve, though single readings can be large or run the other way.

SMILES	CHX counter	HCMV inh	Pf growth 96h	Shiga toxin inh	HCV inh	Pf growth 48h
CCOC(=O)c1cccc(N)c1	.	-8	-12%	.	.	-4%
O=C(Nc1cccc(C(F)(F)F)c1)Oc1ccc(Cl)c2cccnc12	27	?	2.3µM*	21	?	2.6µM*
CCOC(=O)[C@H]1[C@H]2COc3ccc(OC)cc3[C@@H]2N2C(=O)CN(CCc3c[nH]c4ccccc34)C(=O)[C@@]12C	.	30	?	.	-4%	13µM*
Cc1c(C#N)c(N)c(C(=O)c2ccccc2)n1Cc1ccccc1	-1	?	-12%	-21	9%	-16%
CCOc1ccc(C(=O)NCCc2csc(-c3ccc(C(F)(F)F)cc3)n2)cc1OCC	.	39	.	.	.	.
Cc1ccc(C(=O)N2CC(=O)Nc3ccc(F)cc3C2c2ccccc2)cc1 (stereo not given)	-4	-7	?	1	0%	?
COc1ccc(Cl)cc1NC(=O)CN(C)C(=O)C1CC(=O)N(Cc2ccc(C)cc2)C1 (stereo not given)	.	-4	-2%	.	32µM*	?
CCN(CC)c1ccc(C(=O)NNC(=O)C2CCN(c3ncnc4sc(C)c(C)c34)CC2)cc1	.	-15	.	.	.	.
O=C(CNC(=O)C1CCCCC1)Nc1ccc(Cl)cc1	23*	16	34%	30*	3%	40%
COc1cc(NS(=O)(=O)c2ccc(NC(=O)COc3ccc(Cl)cc3Cl)cc2)nc(OC)n1	.	15	.	.	.	.
CCCCC(=O)c1ccc(O)cc1	15*	-8	.	42	-5%	32%
CC(=O)Nc1ccc(Nc2ccccc2)cc1	27*	-14	0%	59*	?	-16%
CN(C(=S)NC(=O)c1ccccc1)C1CCCCC1	15*	?	?	34*	10%	?
Nn1c(SCc2ccccc2)nnc1-c1ccccn1	30*	57	48%	38*	2%	69%
CCOC(=O)Cn1c2ccccc2c2nc(C)sc21	-3	-36	182%	19	0%	23%
O=C(/C=C/c1ccc(NC(=O)c2ccccc2-c2ccccc2C(=O)O)cc1)c1ccccc1	10*	6	?	37*	-6%	-25%
CCOC(=O)Cc1cc(=O)n2[nH]c(-c3ccccc3)cc2n1	-2	12	3%	-3	15%	25%
COc1ccc(-c2nc(C#N)c(NC(C)c3ccccc3)o2)cc1OC (stereo not given)	10	-27	?	29	?	15µM*
C/C(=N\NC(=O)c1ccco1)c1ccc(NC(=O)c2cccs2)cc1	64*	89	98%	130*	?	133%
Cc1ccc(CCNC(=O)c2ccc(CSc3nc4ccncc4n3Cc3ccc(F)cc3)cc2)cc1	.	-70*	.	.	.	.
Cc1cc(C)cc(N(C(=O)Cn2nnc3ccccc32)C(C(=O)NCc2ccco2)c2ccncc2)c1 (stereo not given)	11	14	18%	34	-14%	-21%
O=C(c1cc2c(c(-c3cccc(-c4ccc(F)cc4)c3)n1)[C@H](CCO)N(C(=O)c1ccc3c(c1)OCO3)C2)N1CCOCC1	.	-31	.	.	.	.
NS(=O)(=O)c1ccc(NC(=O)CSc2ccccn2)cc1	8	-31	-18%	-4	-10%	15%
COc1ccccc1N1CCN(C(=O)c2c(-c3c(F)cccc3Cl)noc2C)CC1	-1	-21	12µM*	-3	-27%	?
CC[C@H](C)[C@H](NC(=O)[C@H](Cc1ccc(O)cc1)NC(=O)[C@H](Cc1cnc[nH]1)NC(=O)[C@H](CCCNC(=N)N)NC(=O)[C@H](CC(C)C)NC(=O)[C@H](C)NC(=O)[C@H](CO)NC(=O)[C@H](Cc1ccc(O)cc1)NC(=O)[C@H](Cc1ccc(O)cc1)NC(=O)[C@H](CCCNC(=N)N)NC(=O)[C@H](C)NC(=O)[C@H](CC(C)C)NC(=O)[C@H](CC(=O)O)NC(=O)[C@H](CCC(=O)O)NC(=O)[C@H](C)NC(=O)[C@@H]1CCCN1C(=O)[C@H](C)NC(=O)[C@H](CC(=O)O)NC(=O)[C@H](CCC(=O)O)NC(=O)CNC(=O)[C@@H]1CCCN1C(=O)[C@H](CC(N)=O)NC(=O)[C@H](CC(=O)O)NC(=O)[C@@H]1CCCN1C(=O)[C@H](CCCCN)NC(=O)[C@H](CO)NC(=O)[C@@H]1CCCN1C(=O)[C@@H](N)Cc1ccc(O)cc1)C(=O)N[C@@H](CC(N)=O)C(=O)N[C@@H](CC(C)C)C(=O)N[C@H](C(=O)N[C@H](C(=O)N[C@@H](CCCNC(=N)N)C(=O)N[C@@H](CCC(N)=O)C(=O)N[C@@H](CCCNC(=N)N)C(=O)N[C@@H](Cc1ccc(O)cc1)C(N)=O)[C@@H](C)O)[C@@H](C)CC	1	.	.	-10	.	.
SMILES	CHX counter	HCMV inh	Pf growth 96h	Shiga toxin inh	HCV inh	Pf growth 48h
COc1ccccc1CNC(=O)C(=O)NCC1OCCCN1S(=O)(=O)c1cccs1 (stereo not given)	-3	1	-23%	12	11%	?
Nc1nc(SCC(=O)N2CCCc3ccccc32)n[nH]1	.	-20	.	.	7%	.
COc1ccccc1-c1nnc2n1N=C(c1c(OC)cccc1OC)CS2	2	.	.	-6	.	.
CN(C)c1ccc(/C=C(/C#N)C(=O)Nc2nc3c(s2)CCN(Cc2ccccc2)C3)cc1	.	-40	.	.	?	.
Cc1cc(-c2ccc(Cl)cc2)n2nc(N)nc2n1	12	32	.	19	-8%	7%
CCOc1ccc(/C=C/C(=O)Oc2ccccc2)cc1	-2	18	?	-2	27%	?
COc1cc(C(=O)NC2CCCc3c2cnn3-c2ccccc2F)cc(OC)c1OC (stereo not given)	-1	-62*	3.3µM*	-4	8.9µM*	?
Cc1ccc(OCc2nc(-c3ccccn3)no2)c(Br)c1	11	0	2.3µM*	21	-1%	14%
Cc1ccccc1C(=O)N1CCC(C(=O)Nc2ccc(S(=O)(=O)N3CCOCC3)cc2)CC1	.	-28	?	.	3%	?
COc1ccc(Nc2cc(C(=O)NCCc3ccc(C)cc3)c3ccccc3n2)c(OC)c1	.	-11	.	.	.	.
O=S(=O)(NCC(c1cccnc1)N1CCN(c2ccc(F)cc2)CC1)c1cc(F)ccc1F (stereo not given)	.	-27	.	.	-5%	.
C=CCCC(=O)N[C@H]1CC[C@@]23CCCN2C(=O)CCC[C@H]3[C@H]1Cc1ccccc1	.	26	.	.	.	.
CCCc1cc(C(=O)Nc2ccc(C#N)cc2)no1	15*	-18	-29%	34	-18%	41%
O=C(c1cc2nc(-c3ccc(Cl)cc3)cc(C(F)(F)F)n2n1)N1CCOCC1	9	-32	10µM*	-11	-12%	4%
CCOC(=O)c1ccc(NC(=O)CSc2cc(=O)n(CC)c3ccccc23)cc1	.	13	.	.	.	.
O=C1O[C@H](CN2CCOCC2)CN1/N=C\c1ccc([N+](=O)[O-])o1	.	.	?	.	.	-17%[12.8 µM]
Cc1cccc(NC(=O)C2CCN(S(=O)(=O)c3c(C)noc3/C=C/c3ccco3)CC2)n1	-4	-66*	?	4	?	?
COc1ccc(-n2c(=O)c(CCC(=O)N3CCN(c4ccccc4O)CC3)nc3ccccc32)cc1	.	?	8.3µM*	.	-24%	3.7µM*
O=C(Nc1ccc2c(c1)OCO2)c1ccccn1	.	58	414%	.	-7%	259%
Cc1cccc(C)c1Nc1nc2ccccc2nc1NS(=O)(=O)c1ccccc1	.	-9	.	.	.	.
Cc1cc(N2CCN(C)CC2)nc2ccc(NC(=S)N3CCCCC3)cc12	20	?	9.3µM*	27	-5%	3.3µM*
O=C(NC1CCCC1)C(c1ccc(F)cc1)N(Cc1ccc(F)cc1)C(=O)c1ccn[nH]1 (stereo not given)	2	-31	92%	-10	11%	-5%
Nc1c(N2CCN(c3ccccc3)CC2)c2ccccc2oc1=O	0	-100*	3%	-8	2%	-9%
